# Source: PubChem BioAssay AID1445 (SRMLSC, 2008)
# Screen size: about 220,000 compounds; about 910 (0.41%) were called active. For the sample, actives were picked, then their nearest neighbours and some compounds at random. Measured potencies and affinities stand elsewhere. Unmarked numbers belong to inactive results.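 How the source made its calls: active means primary inhibition above the hit cutoff, then over 50% inhibition at one or more dose response concentrations (cut at about 23% in these data, passing the limit was not always enough); inconclusive means conflicting primary data, or primary hits not chosen for dose response; inactive means low primary inhibition, or under 50% at every dose.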
# Biological target: Aminopeptidase N (Plasmodium falciparum (isolate 3D7)) (UniProt O96935)
# Test: P. falciparum M1AAP inhibitors, biochemical, fluorogenic H-Leu-NHMec substrate, 1536-well (AID 1445);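 further: plate controls were DMSO full reaction for no effect and no enzyme background for full effect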
# Conditions: recombinant M1AAP, H-Leu-NHMec fluorogenic kinetic assay; at 30 µM, active compounds read high unless noted
# Chain of Aminopeptidase N (Plasmodium falciparum (isolate 3D7)) (O96935 whole entry, looked up): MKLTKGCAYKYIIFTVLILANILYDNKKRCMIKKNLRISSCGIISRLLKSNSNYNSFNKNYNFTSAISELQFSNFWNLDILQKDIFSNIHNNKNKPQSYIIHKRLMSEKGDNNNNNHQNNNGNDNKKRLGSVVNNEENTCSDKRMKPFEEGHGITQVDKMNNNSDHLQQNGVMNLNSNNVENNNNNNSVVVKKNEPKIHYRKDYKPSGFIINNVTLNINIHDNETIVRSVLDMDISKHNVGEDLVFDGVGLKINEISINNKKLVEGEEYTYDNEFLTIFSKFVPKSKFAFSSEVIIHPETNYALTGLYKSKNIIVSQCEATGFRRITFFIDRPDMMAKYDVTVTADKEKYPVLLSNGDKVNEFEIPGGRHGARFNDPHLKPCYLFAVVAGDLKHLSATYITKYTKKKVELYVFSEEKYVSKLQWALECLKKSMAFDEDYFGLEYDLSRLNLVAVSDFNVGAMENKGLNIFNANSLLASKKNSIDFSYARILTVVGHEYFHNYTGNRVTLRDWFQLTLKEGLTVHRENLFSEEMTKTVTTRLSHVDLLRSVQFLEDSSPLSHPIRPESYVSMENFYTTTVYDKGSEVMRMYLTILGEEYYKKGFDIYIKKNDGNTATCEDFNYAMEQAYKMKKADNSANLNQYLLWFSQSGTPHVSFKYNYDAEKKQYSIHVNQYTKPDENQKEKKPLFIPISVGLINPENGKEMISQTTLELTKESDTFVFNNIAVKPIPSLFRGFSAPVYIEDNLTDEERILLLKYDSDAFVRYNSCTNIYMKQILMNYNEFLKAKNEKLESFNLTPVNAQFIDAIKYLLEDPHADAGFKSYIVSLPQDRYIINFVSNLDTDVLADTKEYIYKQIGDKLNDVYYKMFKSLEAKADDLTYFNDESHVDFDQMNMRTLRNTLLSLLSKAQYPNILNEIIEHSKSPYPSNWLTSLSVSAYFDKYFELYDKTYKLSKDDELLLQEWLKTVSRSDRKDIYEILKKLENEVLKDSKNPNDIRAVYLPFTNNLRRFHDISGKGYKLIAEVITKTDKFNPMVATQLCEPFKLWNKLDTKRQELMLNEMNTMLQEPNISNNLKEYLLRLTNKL
row,SMILES,inhibition
1,Cc1ccc(OCc2ccc(C(=O)Nc3nc4ccccc4n3Cc3ccccc3)o2)c([N+](=O)[O-])c1,4.13%
2,N#C/C(=C(/O)c1ccc([N+](=O)[O-])cc1)c1nc2ccccc2[nH]1,6.69%
3,COc1cccc(NS(=O)(=O)c2ccc3c(c2)C2C=CCC2C(c2ccc(C(=O)O)cc2)N3)c1 (configuration not stated),22.8%
4,CN(C(=O)c1ccccc1NC(=O)C(F)(F)F)c1ccccc1,4.16%
5,COc1cccc(NC(=O)Cc2nnc(SCCOc3ccccc3)n2C)c1,8.03%
6,Cc1ccc(CNC(=O)CSc2nc3ccsc3c(=O)n2Cc2ccccn2)cc1,15.8%
7,O=C(NNC(=O)c1cc(-c2ccccc2)nc2ccccc12)Nc1cccc(Cl)c1,6.82%
8,Cc1ccc(SCc2[nH]nc3c2C2(C(=O)N(C)c4ccccc42)C(C#N)=C(N)O3)cc1 (configuration not stated),5.03%
9,CCCCCCCCCc1nc2sc3c(c2c(=O)n1NC(=O)c1ccc([N+](=O)[O-])cc1)CC(C)(C)OC3,3.87%
10,Brc1cc2c(cc1C1Nc3ccccc3C3C=CCC31)OCO2 (configuration not stated),6.9%
11,O=C(NC1CCCC1)C(c1ccccc1)N(C(=O)c1ccco1)C1CCCC1 (configuration not stated),17.7%
12,COC(=O)COC(=O)c1ccc(-n2nnnc2SC)cc1,-3%
13,CC(NC(=O)COc1ccc(N(C)S(=O)(=O)c2ccccc2)cc1)c1ccccc1 (configuration not stated),1.27%
14,Nc1nc(COc2ccc3ccccc3c2)cs1,-0.25%
15,Cc1cccc(NC(=O)CN2C(=O)S/C(=C\c3ccc(O)c([N+](=O)[O-])c3)C2=O)c1,22.4%
16,COc1ccccc1N1CCN(C(c2ccc(N(C)C)cc2)c2nnnn2CCc2ccccc2)CC1 (configuration not stated),-7.04%
17,Cc1nc2sc3c(c2c(=O)o1)CCC3,7.65%
18,N=C1/C(=C/c2coc3ccccc3c2=O)C(=O)N=C2SC(c3ccco3)=NN12,18.6%
19,COc1ccc(CN2C(=O)c3cccc4cccc(c34)C2=O)cc1,-0.38%
20,CC(=O)Nc1ccc2nc(SCC(=O)N3CCOCC3)sc2c1,2.3%
21,CCCc1cc(=O)oc2c(C)c3occ(C)c3cc12,-0.02%
22,CCN(CC)CC(=O)Nc1cccc2c1C(=O)c1ccccc1C2=O,5.73%
23,COc1cc2c(cc1OC)CN(C(=O)CSc1nnc(C)s1)CC2,25.4% (active)

row,SMILES,inhibition
1,Cc1nc(NCc2ccco2)c2oc3ccccc3c2n1,25.6% (active)
2,Cc1nc(S/C(=C/c2ccc(-c3cccc(Cl)c3)o2)C(=O)O)n[nH]1,-8.13%
3,COc1cc(NC(=O)c2cccs2)c(OC)cc1NC(=O)CCC(=O)Nc1cccc2ncccc12,16.7%
4,O=C(Nc1ccc(C(=O)NN2C(=O)c3ccccc3C2=O)cc1)c1ccccc1,8.25%
5,COc1ccc(CC(=O)N/N=C/c2ccc(-c3ccc(F)cc3)o2)cc1OC,6.71%
6,COc1ccc(C(=O)Nc2nc3nc(-c4ccccc4)cc(=O)n3[nH]2)cc1,10.9%
7,O=c1[nH]c(SCc2ccccc2Cl)nc2c1CCCC2,-3.65%
8,Cc1ccc(OCC(=O)Nc2cccc(-c3nnc(-c4ccccc4)o3)c2)c(C)c1,2.43%
9,CC(C)CCOCC(=O)Oc1ccccc1C(=O)O,-2.22%
10,O=[N+]([O-])c1ccc(-c2ccc(/C=N/c3c(-c4ccco4)nc4ccccn34)o2)cc1,27.6% (active)
11,O=C(N/N=C/c1ccco1)c1cc(Br)ccc1OCc1ccccc1,4.59%
12,Cc1sc(NC(=O)CSc2nnc(-c3ccc(F)cc3)o2)c(C#N)c1C,16%
13,COCCNC(=O)COc1ccccc1Cl,17.4%
14,O=C(CSc1nnc(CNc2ccc(Cl)cc2)o1)Nc1nc2ccccc2s1,-13%
15,CC(C)(C)NC(=O)COC(=O)c1nsc(Cl)c1Cl,0.52%
16,O=C(c1ccc2c(c1)OCO2)C1CCCN(C2CCN(CCc3ccccc3)CC2)C1 (configuration not stated),6.4%
17,CC1CCc2nc3ccc(S(=O)(=O)N4CCC(C(=O)NC5CCCC5)CC4)cc3c(C(=O)O)c2C1 (configuration not stated),23.4% (active)
18,O=C(NCc1ccco1)C1CCCN(S(=O)(=O)c2cccc3nsnc23)C1 (configuration not stated),5.11%
19,N#Cc1cc2c(N)c(C(=O)Nc3ccccc3)sc2nc1N,-0.33%
20,Cc1c(N/C=C/C(=O)c2ccc(Cl)cc2)c(=O)n(-c2ccccc2)n1C,4.02%
21,COc1cc(/C=C2\SC(=O)N(c3ccc(Cl)cc3)C2=O)cc([N+](=O)[O-])c1O,8.85%
22,COc1cc(NC(=O)CSc2nnnn2Cc2ccccc2)cc(OC)c1,-0.13%
23,Cc1ccc(/C=C(\CCC(=O)O)c2nc3ccccc3s2)cc1[N+](=O)[O-],15.5%

row,SMILES,inhibition
1,O=C(O)COc1ccccc1/C=N/NC(=O)CSc1nnc(SCc2ccccc2)s1,14.1%
2,COc1ccc(NC(=O)c2ccccc2F)cc1Cl,5.75%
3,CC(C)CCNC(=O)c1nnc(Cc2ccc(Cl)cc2)o1,2.74%
4,COc1ccc(C(=O)Nc2cc(C(=O)NCCc3ccccc3)ccc2Cl)cc1,13.3%
5,NS(=O)(=O)c1ccc(CCNC(=O)CN2CCCCC2)cc1,-1.82%
6,C/C(=N/OCO/N=C(\C)c1ccccc1F)c1ccccc1F,1.08%
7,CN(C)c1ccc(NC(=O)c2sc(SCC(=O)Nc3nccs3)nc2N)cc1,25.2% (active)
8,Cn1nnnc1Sc1c(Cl)cccc1[N+](=O)[O-],-3.63%
9,COc1cc(/C=C/C(=O)O)ccc1OS(=O)(=O)c1ccc(C)cc1,0.48%
10,Cc1ccc(CSc2nc3sc(C)c(C)c3c(=O)n2Cc2ccco2)cc1,9.77%
11,CC(O)CNCCCOc1ccc(Cl)cc1C(C)(C)C (configuration not stated),2.63%
12,FC(F)(F)c1ccccc1CN1CCN(C2CCCCCC2)CC1,3.5%
13,Cc1cccc(OCCOCCSc2ncccn2)c1,11.6%
14,COCC(=O)N1CCN(c2cccc(C(F)(F)F)c2)CC1,-4.62%
15,O=C1c2ccccc2C(=O)N1c1ccc(-c2nc3ccccc3o2)cc1,-1.24%
16,CSc1n[nH]c(NC(C)=O)n1,2.22%
17,COc1ccccc1-c1c(C)oc2c(CN3CCN(C)CC3)c(O)ccc2c1=O,8.67%
18,O=C1CC(c2ccco2)CC(O)=C1C=Nc1cc(Cl)cc(Cl)c1 (configuration not stated),-0.66%
19,C[C@@H]1Cc2c(O)c(O)cc(O)c2C(=O)O1,-2.7%
20,O=C(Cc1cccs1)N/N=C/C=C/c1ccccc1[N+](=O)[O-],2.54%
21,CC(C)NCc1c(O)c(Br)cc2oc3c(c12)CCCC3,9.95%
22,O=C(CNC(=O)c1ccc(S(=O)(=O)N2CCCC2)cc1)N/N=C/c1ccc(Cl)cc1,3.87%
23,CCCn1c(C)cc(/C=C(\C#N)C(=O)OCC(=O)NC(=O)NCC)c1C,8.1%

row,SMILES,inhibition
1,O=C(O)c1cc(-c2ccco2)nc2ccccc12,5.44%
2,O=C(COc1ccccc1)NNC(=O)COc1ccc([N+](=O)[O-])cc1,0.69%
3,COc1ccc(/C(C)=N\Nc2nc(-c3ccc(Cl)cc3)cc(C(F)(F)F)n2)cc1OC,-2.08%
4,Cc1cccc(-c2cc3nc4c(c(NCc5ccco5)n3n2)CCCC4)c1,-3.49%
5,CC(/C=C1\SC(=S)N(NC(=O)c2ccncc2)C1=O)=C\c1ccccc1,13.9%
6,O=C(O)c1c2c(nc3ccc(S(=O)(=O)N4CCC(C(=O)N5CCCCC5)CC4)cc13)CCCC2,4.87%
7,O=C1CC(N(Cc2ccco2)C(=O)Nc2ccc(F)cc2)C(=O)N1c1ccc(F)cc1 (configuration not stated),23.6% (active)
8,c1ccc(CSCc2cn3ccccc3n2)cc1,-5.43%
9,O=C(OCC(=O)N1CCc2ccccc21)c1nc(Cl)ccc1Cl,0.15%
10,O=S(=O)(Nc1ncnc2sc3c(c12)CCC3)c1ccc2ccccc2c1,27.9% (active)
11,CCc1cccc(CC)c1NC(=O)COn1nnc2ccc(C(F)(F)F)cc21,-1.32%
12,O=C(N/N=C/c1cc([N+](=O)[O-])ccc1O)c1ccncc1,18.8%
13,O=C(O)c1ccccc1Nc1ccc(OC(F)F)cc1,2.47%
14,O=C(CC(C(=O)O)c1ccccc1)c1cccs1 (configuration not stated),3.01%
15,CC(=O)Oc1c(-c2ccco2)oc2ccccc2c1=O,30.4%
16,Cc1ccc(/C=N/N=C2\SCC(=O)N2CC2CC2)cc1,3.09%
17,O=C(N/N=C/c1cc(Br)cc(Br)c1O)c1ccncc1,36.7%
18,CC(=O)N1CCN(c2ccc(Oc3nnnn3-c3ccccc3)cc2)CC1,2.19%
19,COc1cc(NC(=O)c2cccs2)c(OC)cc1NC(=O)CCn1nnc2ccccc21,25% (active)
20,CN(c1ccccc1C(=O)Nc1ccc(F)c(F)c1)S(C)(=O)=O,0.14%
21,CCOC(=O)N1CCN(C(=O)CCl)CC1,2.94%
22,COC(=O)c1ccc(-n2nnnc2SC)cc1,26.3% (active)
23,COc1cccc(CNC(=O)C2CCN(S(=O)(=O)c3cccs3)CC2)c1,10.2%
